Measurements: PubChem BioAssay (NCI)
This is part of a sample that, as a whole, favours compounds with a hit. Of some 83,000 tested, about 20% had one in any assay.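 The test compound was applied at a single concentration to cells in 96-well plates for 48 hours, and percent growth was recorded.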 Calls of active or inactive are those of the source. The calls were made as follows: active = growth percent below 10; inactive = the rest.

Key:
Experiment in all cases: NCI-60 one-dose screen, 48 h (100 = growth as untreated, 0 = no growth, -100 = all killed)
EKVX NSCLC = settings: 10 µM unless noted
SN12C renal = settings: 10 µM unless noted
UO-31 renal = settings: 10 µM unless noted
TK-10 renal = settings: 10 µM unless noted
ACHN renal = settings: 10 µM unless noted
CAKI-1 renal = settings: 10 µM
A498 renal = settings: 10 µM unless noted
CCRF-CEM leukemia = settings: 10 µM unless noted
MOLT-4 leukemia = settings: 10 µM unless noted
SR leukemia = settings: 10 µM unless noted
RPMI-8226 leukemia = settings: 10 µM unless noted
OVCAR-8 ovarian = settings: 10 µM unless noted
OVCAR-5 ovarian = settings: 10 µM unless noted
OVCAR-4 ovarian = settings: 10 µM unless noted
SK-OV-3 ovarian = settings: 10 µM unless noted
IGROV1 ovarian = settings: 10 µM unless noted
HS 578T breast = settings: 10 µM unless noted
NCI/ADR-RES ovarian = settings: 10 µM unless noted
SK-MEL-2 melanoma = settings: 10 µM unless noted
OVCAR-3 ovarian = settings: 10 µM unless noted

Measured: growth

O=C1/C(=C/c2ccc([N+](=O)[O-])cc2)SC(=Nc2ccccc2)N1Nc1ccccc1
active: MOLT-4 leukemia 3.98% | SR leukemia 0.29%
inactive: EKVX NSCLC 70.9% | SN12C renal 29.5% | UO-31 renal 37.1% | TK-10 renal 89.1% | ACHN renal 53% | CAKI-1 renal 38.6% | A498 renal 28.2% | CCRF-CEM leukemia 24% | RPMI-8226 leukemia 42.7% | OVCAR-8 ovarian 50% | OVCAR-5 ovarian 75.8% | OVCAR-4 ovarian 52.9% | SK-OV-3 ovarian 102% | IGROV1 ovarian 61.9% | HS 578T breast 79.1% | NCI/ADR-RES ovarian 45.8%

Cn1nc(Nc2ccccc2)c(C(=O)NN)c1N
inactive: SK-MEL-2 melanoma 103% | SN12C renal 97.3% | UO-31 renal 81.5% | TK-10 renal 118% | ACHN renal 97.4% | CAKI-1 renal 94.1% | A498 renal 97.2% | CCRF-CEM leukemia 91.1% | MOLT-4 leukemia 104% | SR leukemia 107% | RPMI-8226 leukemia 106% | OVCAR-8 ovarian 97.5% | OVCAR-5 ovarian 102% | OVCAR-4 ovarian 99.9% | SK-OV-3 ovarian 103% | IGROV1 ovarian 95.4% | HS 578T breast 99.7% | NCI/ADR-RES ovarian 93.9%

CCOC(=O)c1ccc(N/C=C/C(=O)c2ccccc2)cc1
inactive: EKVX NSCLC 103% | SN12C renal 99.7% | UO-31 renal 99.1% | TK-10 renal 89.8% | ACHN renal 98.5% | CAKI-1 renal 92.7% | A498 renal 99.9% | CCRF-CEM leukemia 102% | MOLT-4 leukemia 97% | SR leukemia 87.8% | RPMI-8226 leukemia 100% | OVCAR-8 ovarian 102% | OVCAR-5 ovarian 101% | OVCAR-4 ovarian 105% | SK-OV-3 ovarian 113% | IGROV1 ovarian 110% | HS 578T breast 113% | NCI/ADR-RES ovarian 103%

COc1ccc(NC(=O)[C@H](C)N)cc1C(=O)Nc1cccc(-c2cc(=O)c3c(OC)c(OC)c(OC)cc3o2)c1
inactive: EKVX NSCLC 81.3% | SN12C renal 55.4% | UO-31 renal 29.7% | TK-10 renal 70.7% | ACHN renal 54.2% | CAKI-1 renal 49% | A498 renal 50.9% | CCRF-CEM leukemia 52.9% | MOLT-4 leukemia 51.4% | SR leukemia 36.5% | RPMI-8226 leukemia 44.1% | OVCAR-8 ovarian 50.1% | OVCAR-5 ovarian 102% | OVCAR-4 ovarian 62.4% | SK-OV-3 ovarian 115% | IGROV1 ovarian 56.7% | HS 578T breast 27.8% | NCI/ADR-RES ovarian 63.8%

C=C1C(=O)O[C@@H]2C[C@@H](C)[C@H](OC)CC(=O)[C@](C)(OC(C)=O)C[C@H](OC(=O)/C(C)=C\C)[C@@H]12
active: ACHN renal 5.58% | SR leukemia 1.2%
inactive: SK-MEL-2 melanoma 87.5% | EKVX NSCLC 83.9% | UO-31 renal 72.4% | TK-10 renal 55.9% | CAKI-1 renal 41.3% | A498 renal 150% | MOLT-4 leukemia 38.1% | RPMI-8226 leukemia 68.3% | OVCAR-8 ovarian 59% | OVCAR-5 ovarian 115% | SK-OV-3 ovarian 96.8% | IGROV1 ovarian 90.1% | OVCAR-3 ovarian 21.4% | HS 578T breast 103% | NCI/ADR-RES ovarian 100%

CCN1C(=O)N(CC)C2SC(N/N=C/c3ccc(F)cc3)=NC21 (configuration not stated)
inactive: SK-MEL-2 melanoma 17.2% | SN12C renal 33.6% | UO-31 renal 50.3% | TK-10 renal 88.3% | ACHN renal 37.3% | CAKI-1 renal 31.7% | CCRF-CEM leukemia 23.2% | MOLT-4 leukemia 23.8% | SR leukemia 19.4% | RPMI-8226 leukemia 19.6% | OVCAR-5 ovarian 48.4% | OVCAR-4 ovarian 67.2% | SK-OV-3 ovarian 36.6% | IGROV1 ovarian 25.1% | HS 578T breast 11.9%
active: A498 renal -22.4% | OVCAR-8 ovarian 2.03% | NCI/ADR-RES ovarian 0.946%

COc1cc(C(=O)c2cc(C(C)=O)c3c4ccccc4ccn23)cc(OC)c1OC
inactive: SK-MEL-2 melanoma 51.5% | SN12C renal 74.4% | UO-31 renal 43.3% | TK-10 renal 70.3% | ACHN renal 71.8% | CAKI-1 renal 30.2% | A498 renal 34% | MOLT-4 leukemia 34.6% | SR leukemia 16.8% | RPMI-8226 leukemia 52.3% | OVCAR-8 ovarian 62.9% | OVCAR-5 ovarian 69.9% | OVCAR-4 ovarian 69.1% | SK-OV-3 ovarian 56.2% | IGROV1 ovarian 52.6% | HS 578T breast 40.5% | NCI/ADR-RES ovarian 27.9%

O=S(=O)(NC1CC2CCC1C2)c1ccc2c(c1)C(=NO)c1cc(S(=O)(=O)NC3CC4CCC3C4)ccc1-2 (configuration not stated)
active: UO-31 renal -93% | ACHN renal -95.4% | CAKI-1 renal -97.5% | CCRF-CEM leukemia -18.8% | SR leukemia -7.47% | RPMI-8226 leukemia -24.6% | OVCAR-4 ovarian -52.4% | IGROV1 ovarian -73.7%
inactive: SK-MEL-2 melanoma 98.1% | SN12C renal 34.6% | TK-10 renal 95.6% | A498 renal 89.4% | MOLT-4 leukemia 47.1% | OVCAR-8 ovarian 67% | OVCAR-5 ovarian 42.5% | SK-OV-3 ovarian 86.4% | HS 578T breast 86% | NCI/ADR-RES ovarian 63.7%
